Source: PubChem BioAssay
Ub-GFP proteasome: inhibits proteasome, raising ubiquitin-GFP reporter fluorescence | Potency, µM (titrated, usually from 45.9 µM), inactives show top-dose activation (GFP accumulation), hits mostly activators | AID 526 | Ubiquitin-GFP reporter cells, proteasome inhibition, GFP fluorescence; response scale: untreated = 0%, 10 µM MG-132 = 100% | 67,000 tested, under 10 active; active = well fitted activation curve with a large enough effect, not every such curve was filed as active; inconclusive = small, poorly fitted or top-dose-only effect, or another doubt; inactive = no such curve, though single readings can be large or run the other way; note: potency is the fitted concentration of half-maximal effect
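U2OS cells stably expressing ubiquitin(G76V)-GFP, seeded overnight in 0.5% FBS medium, were exposed to compounds (qHTS, 46 uM to 2.9 nM) for 4 hr at 37 °C. GFP-positive cells were counted by laser cytometry (488 ex/515 em), normalized between basal and 10 uM MG-132.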
HBB splicing: alters splicing of the hemoglobin beta chain. HBB splicing reporter cell assay, activation; EGFP reporter with mutant IVS2-654 intron; response scale: normalised to 500 nM splice-correcting PNA. 65,000 compounds, 0.06% hits. Potency, µM (top dose mostly 46.1 µM), inactives show at the highest dose activation, actives largely listed as activators; note: potency is the fitted concentration of half-maximal effect; 0% is about no effect
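HeLa cells stably expressing EGFP interrupted by mutant beta-globin intron 2 (IVS2-654), 500/well in 2% FCS. Treated with compound for 2 days at 37C. Splicing correction scored as total well GFP intensity (488 nm excitation, 500-520 nm emission); 500 nM antisense PNA served as control.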
HEK293 cAMP ctrl: parental HEK293 cAMP activation (counter-screen). parental HEK293 CNG cAMP sensor, membrane potential fluorescence. Potency, µM (highest dose often 57.1 µM), for the others: at the top dose activation, most hits filed as activators. 73,000 compounds, 2.5% hits. AID 938; note: potency is the fitted concentration of half-maximal effect; % of control where 0% means no effect; nearly all actives have a fitted effect of over 55% in size
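Parental HEK 293 cells stably expressing a cAMP-gated CNG channel were loaded with membrane potential dye containing 100 uM RO 20-1724 for 60 min. Compound added for 30 min; depolarization read as fluorescence intensity at 590 nm.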
TSHR ag: activates the human thyroid stimulating hormone receptor. HEK293-CNG-TSHR cells (CNG channel as cAMP sensor), membrane potential dye, cAMP. Potency, µM (highest dose often 57.1 µM), for inactives: at the highest dose activation, hits mostly activators. 73,000 compounds, 0.48% hits; active = well fitted activation curve with a large enough effect in the main read-out, with a control signal flat, not every such curve was filed as active; inconclusive = small, poorly fitted or top-dose-only effect, or a change in a side signal; inactive = no such curve, though single readings can be large or run the other way; % of control where 0% means no effect;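 note: the control signal comes from parental cells without the receptor; potency is the fitted concentration of half-maximal effect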
Target sequence (P16473 whole entry, looked up): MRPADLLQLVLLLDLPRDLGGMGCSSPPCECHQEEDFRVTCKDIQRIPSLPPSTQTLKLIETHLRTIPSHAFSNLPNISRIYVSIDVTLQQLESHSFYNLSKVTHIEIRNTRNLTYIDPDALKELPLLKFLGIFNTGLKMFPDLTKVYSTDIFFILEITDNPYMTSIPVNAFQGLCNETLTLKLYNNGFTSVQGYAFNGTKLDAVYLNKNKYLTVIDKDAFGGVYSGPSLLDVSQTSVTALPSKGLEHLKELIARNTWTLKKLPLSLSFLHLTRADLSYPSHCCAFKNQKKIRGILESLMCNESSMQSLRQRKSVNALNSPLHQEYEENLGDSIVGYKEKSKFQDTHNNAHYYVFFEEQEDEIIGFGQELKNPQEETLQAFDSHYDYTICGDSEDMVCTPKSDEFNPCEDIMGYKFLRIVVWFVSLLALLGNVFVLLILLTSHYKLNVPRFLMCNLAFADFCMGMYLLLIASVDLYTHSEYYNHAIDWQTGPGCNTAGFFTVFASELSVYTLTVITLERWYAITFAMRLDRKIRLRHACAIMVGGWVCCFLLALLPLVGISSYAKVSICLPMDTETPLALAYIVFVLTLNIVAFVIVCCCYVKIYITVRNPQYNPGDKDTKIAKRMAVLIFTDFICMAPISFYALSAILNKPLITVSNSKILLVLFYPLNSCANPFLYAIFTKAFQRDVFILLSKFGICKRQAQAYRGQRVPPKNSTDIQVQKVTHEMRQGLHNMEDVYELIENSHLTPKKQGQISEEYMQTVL
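HEK 293 cells stably expressing TSHR and a modified CNG channel, with CNG-only parental cells as counterscreen, were preloaded 60 min at room temperature with membrane potential dye containing 100 uM RO 20-1724. Compound exposure was 30 min, and depolarization was read as fluorescence at 590 nm.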
GFP derepression: derepresses silenced GFP locus in mouse C127i cells. mouse C127i GFP locus derepression, cytometry, 30 h. Potency, µM (highest dose often 46.1 µM), for the others: at the top dose GFP derepression (activation). 68,000 compounds, 0.09% hits. AID 597; note: % of control where 0% means no effect
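Murine C127i mammary cells carrying a silenced, stably integrated CMV-driven GFP reporter were treated with compound for 30 hours at 37 C. After PBS washes, GFP-positive cells were counted by laser-scanning microplate cytometry.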
The depositor's hits bear a star; ? = inconclusive; · = no result given; [ ] = dose if it differs, or a comment. Rows were chosen to be rich in hits. Some 3% of all compounds tested hit in one or more screens of this group. Unless noted, calls come from the whole dose curve; as a rule, active = well fitted curve in the direction sought with a large enough effect; inconclusive = small, poorly fitted or top-dose-only effect, or another doubt; inactive = no such curve, though single readings can be large; an effect the other way counts as inactive or inconclusive.

SMILES | Ub-GFP proteasome | HBB splicing | HEK293 cAMP ctrl | TSHR ag | GFP derepression
COc1ccc(CNc2ccnc(-c3c(C)noc3C)n2)c(OC)c1 | 3% | -1% | 30% | · | 2%[9.22 µM]
Cc1cc(C)n(-c2nnc(C)n2/N=C/c2ccccc2OCc2ccccc2Cl)n1 | -5%[9.17 µM] | 2%[0.0738 µM] | 1.3µM* | ? | -2%
COc1ccc(C(=O)n2c(-c3ccco3)nc3ccccc32)cc1 | 4% | 1%[1.84 µM] | 25µM* | ? | 0%
CCOC(=O)c1ccccc1NC(=O)CSc1nnc(COc2ccccc2C)n1C | -4% | 0%[57.5 µM] | 16µM* | ? | 6%
Cc1ccc(N(C(=O)Cn2nnc(-c3ccc(C)o3)n2)C(C(=O)NC2CCCC2)c2ccco2)cc1 (stereo not given) | 0% | 0%[57.5 µM] | 25% | 16% | -2%
Cc1nc2ccccc2c(=O)n1/N=C/c1c(O)ccc2oc3c(c12)CCCC3 | -4% | 0% | 16µM* | ? | 4%
O=C(NC1CCN(Cc2ccccc2)C1)c1ccc(Cc2nc3ccccc3[nH]2)cc1 (stereo not given) | · | · | -8% | 2% | ·
O=c1oc(-c2ccco2)nc2c1cnn2-c1ccccc1 | 1% | · | 25% | 9% | 0%
C(=C\c1ccccc1)/CSc1nnc(-c2cnccn2)n1Cc1ccco1 | ? | 0% | 13µM* | ? | 0%
C=CC(=O)CC | · | 0% | -19% | ? | ·
COc1ccc(C(c2nnnn2C2CCCC2)N2CCc3ccccc3C2)cc1OC (stereo not given) | 1% | · | 7.9µM* | ? | -3%
CCOc1ccc2[nH]c(=O)c(CN(Cc3ccco3)Cc3nnnn3Cc3ccccc3)cc2c1 | -5% | 0%[57.5 µM] | 32µM* | ? | -2%
COc1ccc(CCNc2oc(Cc3cccc4ccccc34)nc2C#N)cc1OC | · | 2%[0.369 µM] | 23% | 20µM* | -2%
Cc1cc(O)c(C(C)C)cc1CN1CCCCC1 | -6%[9.17 µM] | 4%[9.22 µM] | 5%[11.4 µM] | 2%[11.4 µM] | 0%[9.22 µM]
Brc1cc2c(cc1Cn1c(-c3cncs3)nc3ccccc31)OCO2 | 8% | 2% | 7.9µM* | ? | 0%
CO[C@@H]1COC(=O)C/C=C\[C@H](C)COC(=O)[C@H](C)NC(=O)C/C=C\[C@H]1C | · | 0%[9.22 µM] | -1%[11.4 µM] | -6%[11.4 µM] | ·
COc1ccc(CNc2ccnc(-c3ccc(N(C)C)cc3)n2)c(OC)c1 | -11% | 0% | -19% | 5% | 11%[9.22 µM]
O=C(Nc1cc(C(F)(F)F)ccc1N1CCOCC1)C1Cc2ccccc2CN1C(=O)c1ccco1 (stereo not given) | 2% | -6% | 1.3µM* | ? | 2%
CCN(CC)c1ccc2c(Cl)c(Br)c(=O)oc2c1 | ? | · | ? | ? | 10µM*
CCc1c(O)nc(SCC(=O)Nc2ccc3c(c2)CCC3)[nH]c1=O | 4% | 0%[57.5 µM] | 25µM* | ? | 4%
COC(=O)c1[nH]c2ccc(Cl)cc2c1NC(=O)CN1CCC(C(N)=O)CC1 | -6% | 2%[1.84 µM] | 16µM* | ? | 0%
CCCCCCCCCCCCCCCCCCOC[C@@H](COP(=O)([O-])OCC[N+](C)(C)C)OC | 2% | 2% | 4% | 5% | -1%
COc1cc(C2NC(=O)NC(c3ccccc3)=C2C(C)=O)ccc1OCC(=O)O (stereo not given) | -6% | 0% | 32µM* | ? | 21%
COC(=O)C/C=C\[C@@H](C)[C@@H](/C=N\O[C@@H](C)CN1CCCc2nc(C)c(C)cc21)OC | · | 1%[9.22 µM] | 24%[11.4 µM] | 8%[11.4 µM] | ·
Cc1cc(C)c2nc(C(F)(F)F)nc(N3CC(C)OC(C)C3)c2c1 (stereo not given) | 4% | 0% | 25µM* | ? | 0%
SMILES | Ub-GFP proteasome | HBB splicing | HEK293 cAMP ctrl | TSHR ag | GFP derepression
CCOC(=O)c1[nH]c(C)c(CN(CCc2ccccc2)S(C)(=O)=O)c1C | 5% | 0% | 20% | 32µM* | ·
COc1ccccc1C(=O)N1CCN(C(=O)c2ccncc2)CC1 | 0% | 3% | 25µM* | ? | 0%
COC(=O)c1cc(CSc2nnc(-c3ccccc3)c(-c3ccccc3)n2)oc1C | 5% | -2% | 20% | 5% | 2%
Nc1cnn([C@@H]2O[C@H](CO)[C@@H](O)[C@H]2O)c(=O)n1 | · | -1% | 17% | 3% | ·
COC(=O)[C@H](C)NC(=O)C/C=C\[C@@H](C)CO | · | 2%[9.22 µM] | -3%[11.4 µM] | · | ·
C#CCNc1nc(C)nc2c1nnn2Cc1ccccc1F | 4% | · | 25% | 1% | 0%
O=C(Nc1ccccc1N1CCN(c2ccc(F)cc2)CC1)c1ccccc1 | -7% | · | 6.3µM* | ? | 0%
COc1ccc(CCNc2ncnc3c2oc2ccccc23)cc1OC | -3% | 5%[0.369 µM] | 13µM* | ? | 0%
Clc1c(CSc2nc3ccccc3o2)nc2ccccn12 | 0% | 0%[57.5 µM] | ? | ? | 3%
CCCOc1ccc(C2C(C(=O)OC)=CN(CCOC)C=C2C(=O)OC)cc1 | 10% | -1% | 25µM* | ? | 8%
CC1=CC(=O)CC(C)(C)[C@]1(O)/C=C\C(C)=C\C(=O)O | -4%[9.17 µM] | 1%[9.22 µM] | 3%[11.4 µM] | -5%[11.4 µM] | 0%[9.22 µM]
CSc1nnc2c3ccccc3n(Cc3ccccc3)c2n1 | -1% | 0% | 20µM* | ? | 3%
OCC1OC(/C=C\c2ccccc2)C=CC1Oc1ccc2c(c1)OCO2 (stereo not given) | · | -1%[9.22 µM] | 4µM* | ? | ·
CCC(c1nnnn1Cc1cccs1)N1CCN(C2CCCC2)CC1 (stereo not given) | 2% | 1%[57.5 µM] | 5µM* | ? | -2%
CCCCn1c(SCC(=O)Nc2nnc(C(C)C)s2)nc2c1c(=O)n(C)c(=O)n2C | -5% | 0%[57.5 µM] | 1.6µM* | ? | -2%
Cc1cc(C)n(-c2nc3ccccc3nc2N2CCCCCC2)n1 | -6% | 9%[1.84 µM] | 20µM* | ? | -3%
CCC(=O)Nc1cccc(-c2cn3ccsc3n2)c1 | 4% | 7% | -3% | -12% | -4%
COC(=O)[C@@]1(Cc2ccc(OC)cc2)[C@H]2c3cc(C(=O)N(C)C)n(CCO)c3C[C@H]2CN1C(=O)c1ccccc1 | · | 0% | 3% | 18% | ·
Cc1ccc2c3c(c(SCC(=O)Nc4nonc4C)nc2c1)CCCC3 | -4% | · | 7.9µM* | ? | 4%
N#CCCn1c(=O)c(CCc2ccccc2)nc2cnc(OCc3ccccc3)nc21 | 9% | 2% | 4µM* | ? | -3%[9.22 µM]
